ALOX12 inh – ALOX12 (human) lipoxygenase inhibition; P18054; Potency, µM (series often up to 108 µM), inactives show at the highest dose activity change, negative = inhibition, actives largely listed as inhibitors; AID 1671190; purified 12hLO, xylenol orange hydroperoxide absorbance; 580,000 tested, 1.1% active; also: potency is read from the fitted curve at half-maximal effect; % is scaled to controls: 0 for no effect and ±100 for the full control effect
Target sequence (P18054 whole entry, looked up): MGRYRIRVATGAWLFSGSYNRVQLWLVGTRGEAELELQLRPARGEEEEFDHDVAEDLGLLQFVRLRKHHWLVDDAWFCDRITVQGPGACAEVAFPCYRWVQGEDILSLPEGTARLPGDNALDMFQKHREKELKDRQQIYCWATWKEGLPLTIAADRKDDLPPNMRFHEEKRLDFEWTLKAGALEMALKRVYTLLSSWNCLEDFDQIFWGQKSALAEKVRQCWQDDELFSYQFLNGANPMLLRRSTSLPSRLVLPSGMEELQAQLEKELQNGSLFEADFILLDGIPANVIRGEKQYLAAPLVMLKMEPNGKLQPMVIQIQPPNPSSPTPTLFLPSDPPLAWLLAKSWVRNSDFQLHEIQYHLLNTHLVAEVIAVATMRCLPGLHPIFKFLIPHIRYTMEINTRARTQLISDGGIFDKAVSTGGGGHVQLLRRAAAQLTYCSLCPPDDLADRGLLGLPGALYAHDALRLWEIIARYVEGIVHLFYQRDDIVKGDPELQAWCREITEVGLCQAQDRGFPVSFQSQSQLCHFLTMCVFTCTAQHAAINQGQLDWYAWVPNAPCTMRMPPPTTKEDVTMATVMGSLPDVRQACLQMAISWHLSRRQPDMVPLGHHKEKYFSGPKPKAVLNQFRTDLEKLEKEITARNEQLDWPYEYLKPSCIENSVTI
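Purified human 12hLO at 150 nM in 25 mM Hepes, 0.01% Triton X-100, pH 7.0, preincubated 15 min at room temperature with compound. Reaction started with 40 uM arachidonic acid, 30 min at room temperature. Hydroperoxide measured by Fe-xylenol orange, 573/405 nm absorbance ratio.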
G9a inh – inhibitors of human histone lysine methyltransferase G9a; G9a H3K9 monomethylation, AlphaScreen, 2 h; Potency, µM (highest dose often 102 µM), for inactives: at the highest dose activity, negative = inhibition, usual class: inhibitors; 350,000 tested, 8.8% active; also: potency is read from the fitted curve at half-maximal effect; % is scaled to controls: 0 for no effect and ±100 for the full control effect; nearly all actives have a fitted effect of over 75% in size
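Chemiluminescent proximity detection of H3K9 monomethylation, read after 10 min bead incubation in the dark. Reaction: 20 nM G9a, 500 nM biotin-H3K9 peptide, 20 uM SAM cofactor, 2 h, room temperature, following 15 min enzyme-compound preincubation.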
JMJD2A Tudor – JMJD2A Tudor domain (human) inhibition | O75164 | AlphaScreen JMJD2A-Tudor / H3K4me3 peptide binding | Potency, µM (highest dose often 114 µM), without a hit: at the top dose activity change, negative = inhibition, hits mostly inhibitors | 390,000 tested, 4.4% active | AID 504339; also: potency is read from the fitted curve at half-maximal effect; % is scaled to controls: 0 for no effect and ±100 for the full control effect; nearly all actives have a fitted effect of over 50% in size
BAZ2B inh – BAZ2B (human) inhibition; AlphaScreen BAZ2B-H3K14Ac peptide displacement; 360,000 tested, 4.4% active; Potency, µM (highest dose often 114 µM), without a hit: top-dose activity change, negative = inhibition, usual class: inhibitors; Q9UIF8; AID 504333; also: potency is read from the fitted curve at half-maximal effect; % is scaled to controls: 0 for no effect and ±100 for the full control effect; nearly all actives have a fitted effect of over 60% in size
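AlphaScreen luminescence quantifies BAZ2B engagement of H3K14Ac peptide; the protein and biotinylated peptide are both at 50 nM final, buffer PBS pH 7.4 with 0.01% Tween-20, all steps at room temperature.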
PLK1 PBD block – blocks phosphopeptide binding to human PLK1 polo-box domain | P53350 | Plk1 PBD binding of FITC phosphopeptide, fluorescence polarization | Potency, µM, for inactives: max response, negative = inhibition, most hits filed as inhibitors | 360,000 tested, 2.8% active; also: potency is read from the fitted curve at half-maximal effect; series mostly up to about 57 µM; % is scaled to controls: 0 for no effect and ±100 for the full control effect; nearly all actives have a fitted effect of over 65% in size
HP1b chromo inh – blocks HP1-beta chromodomain binding to methylated histone tails; P83916; AlphaScreen HP1-beta / biotin-H3K9me3 peptide binding; Potency, µM (series often up to 114 µM), for the others: at the top dose activity change, negative = inhibition, usual class: inhibitors; 390,000 tested, 0.56% active; AID 540317; also: potency is read from the fitted curve at half-maximal effect; nearly all actives have a fitted effect of over 70% in size
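Compound inhibition of the preformed complex between 50 nM HP1-beta and 50 nM biotinylated H3K9me3 peptide was read by AlphaScreen. Buffer was PBS pH 7.4 with 0.01% Tween-20. Incubations ran 30 min at room temperature, with 10 ug/mL donor/acceptor beads.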
12-hLO 8HQ R1 – blocks human 12-lipoxygenase product formation in cuvette. shares compounds with BAZ2B inh. purified 12-hLO, cuvette UV 234 nm product formation. Potency, µM, actives largely listed as inhibitors. 35 tested, 60% active;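 active = compounds that slowed 12-hLO product formation enough to yield a measured IC50 potency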
KDM4E inh – inhibitors of human JMJD2E demethylase, 8HQ series round 1; 130 tested, 89% active; JMJD2E demethylase, FDH-coupled NADH fluorescence (FDH is formaldehyde dehydrogenase); Potency, µM (series often up to 57 µM), without a hit: top-dose activity, negative = inhibition, hits mostly inhibitors; shares compounds with BAZ2B inh
ME-1 prolif – reduces ME-1 leukemia cell proliferation; ME-1 cell proliferation, ATP luminescence, 48 h; shares compounds with BAZ2B inh; 140 tested, 20% active; AID 504370; Potency, µM (titrated, usually from 56.1 µM), without a hit: top-dose activity change, negative = inhibition, actives largely listed as inhibitors
* marks the source's active call; other numbers are inactive results; i = inactive; ? = inconclusive; · = no result shown; ! = a repeat was not active; [ ] = remark or other dose. Hits are enriched below; roughly 9% of the tested compounds scored in any of these assays. Unless noted, calls follow the shape of the dose curve; as a rule, active = well fitted curve in the direction sought with a large enough effect; inconclusive = small, poorly fitted or top-dose-only effect, or another doubt; inactive = no such curve, though single readings can be large; an effect the other way counts as inactive or inconclusive.

SMILES	ALOX12 inh	G9a inh	JMJD2A Tudor	BAZ2B inh	PLK1 PBD block	HP1b chromo inh	ME-1 prolif	others
CCC(=O)NC(c1cc(Cl)c2cccnc2c1O)C1CC1 (stereo not drawn)	-25%	19%[12.7 µM]	79µM*	32µM*	·	52%	·	12-hLO 8HQ R1=1.6µM*;KDM4E inh=32µM*
O=C(c1ccccn1)c1ccc2ccccc2n1	154%	?	-7%	1%	-3%	17%	·
CCN(C(=O)COC(=O)c1cc(-c2cccs2)nc2ccccc12)C1CCS(=O)(=O)C1 (stereo not drawn)	-20%	25%	6%	4%	-13%	47%	·
Brc1ccc(C2Nc3cccc4cccc(c34)N2)o1	·	20µM*	?	?	-29%	?	-22%
Cc1ccc(OCCC(=O)OC(C)C(=O)NC2CC2)cc1 (stereo not drawn)	16%	6%	-20%	8%	-13%	-5%	·
CC(=O)NC(c1cc(F)c2cccnc2c1O)C1CC1 (stereo not drawn)	-2%	?	79µM*	50µM*	·	33%	·	12-hLO 8HQ R1=i;KDM4E inh=29µM*
CCC(=O)NC(c1cc(Cl)c2cccnc2c1O)C(C)C (stereo not drawn)	-23%	26%[12.7 µM]	?	79µM*	·	9%	·	12-hLO 8HQ R1=1.2µM*;KDM4E inh=20µM*
Nc1ccn([C@@H]2O[C@H](CO)[C@@H](O)[C@@H]2O)c(=O)n1	-16%	-13%[59 µM]	0%	?	2%	29%	0.28µM*
Cc1cccc(NC(=O)CN2C(=O)N/C(=C/c3ccc(-c4cccc(C(=O)O)c4C)o3)C2=O)c1	?	?	-1%	?	-22%	34%	·
OCc1cccnc1Cl	-6%	·	·	·	·	·	·
O=C1Nc2ccccc2C1=Nc1ccc(F)cc1	·	-9%	-24%	-4%	0%	?	·
C#CCOCCOCCOCCNc1nc(N2CCN(C(=O)CCCCCCCCCCNC(=O)Cn3cc(C[C@@H](C)O)nn3)CC2)nc(N2CCN(C(=O)CCCCCCCCCCNC(=O)[C@@H](CCSC)n3cc(CCO)nn3)CC2)n1	·	1%[2.33 µM]	-25%	4%	4%	33%	·
CCC(=O)NC(c1ccco1)c1cc(Br)c2cccnc2c1O (stereo not drawn)	?	4%[12.7 µM]	·	28µM*	·	·	·	12-hLO 8HQ R1=2µM*;KDM4E inh=32µM*
NCCc1ccc(O)c(O)c1	2.8µM*!	8.9µM*	32µM*	?	-11%	14µM*	-14%
Nc1ccc(N)c(C(=O)O)c1	·	7.9µM*	3.5µM*	4µM*	24µM*	3.2µM*	-11%
CCOc1ccccc1CNc1nc2ccccc2n1C	?	20%	-5%	-2%	-7%	19%	·
O=[N+]([O-])c1cccc(-c2ccc(/C=N/NC(=S)Nc3ccccc3)o2)c1	-2%	1%	-27%	3%[57.1 µM]	-13%	-8%	·
O=C1OC2(c3ccc(O)cc3Oc3cc(O)ccc32)c2ccccc21	-12%[22.9 µM]	?	·	·	·	·	·
COc1cc(/C=N/NC(=O)c2cncc(Br)c2)cc([N+](=O)[O-])c1O	-24%	?	-22%[11.4 µM]	8.9µM*	14%	35%	35µM*
O=c1cc(-c2ccc(Cl)cc2)oc(=O)[nH]1	?	33%[59 µM]	-13%	-3%	-10%	32%	·
CC/C(=C(\c1ccccc1)c1ccc(OCCN(C)C)cc1)c1ccccc1	?	19µM*!	45µM*	35µM*	-9%	?	24µM*
COc1ccc2c(c1)-c1nc(N)sc1CC2	?	25µM*	?	?	?	?	8%[25.6 µM]
O=C(OCC1OC(OC(=O)c2cc(O)c(O)c(OC(=O)c3cc(O)c(O)c(O)c3)c2)[C@@H](OC(=O)c2cc(O)c(O)c(OC(=O)c3cc(O)c(O)c(O)c3)c2)C(OC(=O)c2cc(O)c(O)c(OC(=O)c3cc(O)c(O)c(O)c3)c2)C1OC(=O)c1cc(O)c(O)c(OC(=O)c2cc(O)c(O)c(O)c2)c1)c1cc(O)c(O)c(OC(=O)c2cc(O)c(O)c(O)c2)c1 (stereo partly drawn)	·	?	·	·	·	·	22µM*
COc1ccc(Cl)cc1CN1CCN(c2nc(C)cc(C)c2C#N)CC1	-9%	5%[12.7 µM]	4%	2%	-22%	68%	·
CCC(=O)N(C1CCOCC1)C1CCN(S(=O)(=O)c2ccc(Cl)c(C)c2)CC1	43%	·	·	·	·	·	·
SMILES	ALOX12 inh	G9a inh	JMJD2A Tudor	BAZ2B inh	PLK1 PBD block	HP1b chromo inh	ME-1 prolif	others
O=C1C(CCC(O)c2ccc(F)cc2)C(c2ccc(O)cc2)N1c1ccc(F)cc1 (stereo not drawn)	?	-9%[2.33 µM]	·	·	·	·	8%
C=CN1CCCC1=O	·	·	·	·	·	·	-11%
CCOC(=O)/C=C/c1cc(F)ccc1O	0%	·	·	·	-4%	·	·
COc1ccc(OC)c(-c2c3cc(O)c(=O)cc-3oc3cc(O)c(O)cc23)c1	·	6.3µM*	1.6µM*	2.8µM*	2.1µM*	?	22µM*
Cc1ccc2c(=O)cc(C(=O)Nc3c(C)n(C)n(-c4ccccc4)c3=O)oc2c1	?	?	-3%	-6%	·	27%	·
O=C(NNC(=O)C1CCCC1)c1cccc2ncccc12	-3%	·	·	·	·	·	·
O=C(CSc1nnc(Cc2ccccc2)n1Cc1ccco1)NC12CC3CC(CC(C3)C1)C2	13%	3%[12.7 µM]	?	?	-9%	5%	·
CCN(CC)CCNC(=O)c1ccc(NC(C)=O)cc1	1%	-9%[59 µM]	-1%	-19%	-2%	32%	·
O=C1C2C3C=CC(CC3)C2C(=O)N1/N=C/c1ccccc1O (stereo not drawn)	8%	27%	-10%	-2%[57.1 µM]	-4%	21%	·
COc1ccc(C2Sc3ccccc3N(CCN(C)C)C(=O)C2OC(C)=O)cc1 (stereo not drawn)	?	-24%[2.33 µM]	·	·	·	·	4%
O=C1NCCOCCCN(C(=O)NCc2ccc(F)cc2)[C@H]2CCCC[C@@H]12	4%	·	·	·	·	·	·
CCN(CC(=O)Nc1ccccc1C(F)(F)F)C(=O)C1=COCCO1	-16%	-51%	-2%	-5%	-5%	10%	·
Nc1nc(-c2ccccc2)c(N=Nc2ccc(Cl)cc2)s1	-19%	2µM*	?	?	?	?	2%[25.6 µM]
CN(C)CCc1c[nH]c2ccc(CC3COC(=O)N3)cc12 (stereo not drawn)	·	6%[2.33 µM]	·	·	·	·	-6%

Compound activity deposited in PubChem BioAssay by National Center for Advancing Translational Sciences (NCATS).
